BCR signal inh: inhibitors of chronic active B-cell receptor signaling | ABC-DLBCL IkBa-CBG/CBR reporter, luminescence ratio, 4 h | hit rate 0.05% among 340,000 | Potency, µM (doses to about 46.1 µM), inactives show at the highest dose activity change, negative = inhibition, most hits filed as inhibitors; active means well fitted inhibition curve with a large enough effect in the signal ratio, with a control signal flat, not every such curve was filed as active; inconclusive means small, poorly fitted or top-dose-only effect, or effect the other way, or a change in a side signal; the % refers to the signal ratio;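 further: potency means the concentration at half of the fitted maximal effect; plate controls were basal doxycycline-induced cells for no effect and cells given 10 µM MG132 for full effect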
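Concentration-response series (up to 46 uM) were applied to TMD8 dual-reporter cells for 4 h at 37C with doxycycline. Green/red ratio, after filter-overlap correction, defined %Activity; red signal alone was normalised to basal cells and zero luminescence.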
VP16 counter: Gal4-VP16 reporter inhibition counter-screen; hit rate 3.5% among 310,000; Potency, µM (series often up to 53.6 µM), for the others: at the top dose activity, negative = inhibition, hits mostly inhibitors; Drosophila S2 Gal4-VP16 UAS-luciferase, luminescence, 20 h;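 further: Gal4-VP16 expression switched on by copper sulfate through the metallothionein promoter; potency means the concentration at half of the fitted maximal effect; on the % scale 0 is the no-effect control and ±100 the full control effect; nearly all actives have a fitted effect of over 50% in size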
SW480 rereplic: DNA re-replication induction in SW480 cells; SW480 DNA re-replication, Hoechst DNA content imaging, 48 h; Potency, µM (top dose mostly 46.1 µM), for inactives: top-dose re-replication activation, usual class: activators; hit rate 1.8% among 340,000; AID 624297; further: potency means the concentration at half of the fitted maximal effect; % of control where 0% means no effect; nearly all actives have a fitted effect of over 55% in size
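First, 250 cells per well were seeded. Next, compound or vehicle (23 nL) was pinned in, plates sat 48 hr at 37 C. Finally Hoechst was added for 40 min before fluorescence scanning.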
RORg inh: inhibitors of mouse ROR gamma transcriptional activity. Drosophila S2 Gal4-RORgamma UAS-luciferase reporter, 20 h. Potency, µM (top dose mostly 53.6 µM), without a hit: top-dose activity change, negative = inhibition, hits mostly inhibitors. hit rate 5.4% among 310,000. AID 2551; further: potency means the concentration at half of the fitted maximal effect; on the % scale 0 is the no-effect control and ±100 the full control effect; nearly all actives have a fitted effect of over 60% in size
Target sequence (P51450 whole entry, looked up, the tested form may be a part): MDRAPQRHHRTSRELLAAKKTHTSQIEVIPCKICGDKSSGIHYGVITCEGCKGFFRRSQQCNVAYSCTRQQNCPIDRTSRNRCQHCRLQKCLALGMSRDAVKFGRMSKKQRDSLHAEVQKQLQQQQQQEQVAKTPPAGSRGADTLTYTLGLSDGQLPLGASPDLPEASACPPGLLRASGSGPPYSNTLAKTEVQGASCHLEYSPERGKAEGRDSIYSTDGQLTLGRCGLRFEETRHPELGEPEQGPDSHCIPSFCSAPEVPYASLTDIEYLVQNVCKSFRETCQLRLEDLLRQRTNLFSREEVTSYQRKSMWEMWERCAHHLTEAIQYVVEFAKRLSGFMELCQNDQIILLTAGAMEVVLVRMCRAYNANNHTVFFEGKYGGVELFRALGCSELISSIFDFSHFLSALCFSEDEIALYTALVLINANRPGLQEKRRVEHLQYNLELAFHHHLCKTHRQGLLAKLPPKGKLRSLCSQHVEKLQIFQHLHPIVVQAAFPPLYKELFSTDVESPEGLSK
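Read-out: Photinus luciferase luminescence; inhibitors lower reporter signal. Insect Schneider cells with Gal4-ROR gamma fusion under metallothionein promoter, UAS reporter; 700 uM final copper sulfate induction, 20 hr, ambient temperature.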
MCF10A rereplic: induces DNA re-replication in MCF 10a normal breast cells; hit rate 2.9% among 350,000; MCF 10A DNA re-replication, Hoechst nuclear intensity, 48 h; Potency, µM (doses to about 46.1 µM), for the others: at the highest dose activity, positive = re-replication, usual class: activators; further: potency means the concentration at half of the fitted maximal effect; % of control where 0% means no effect; nearly all actives have a fitted effect of over 50% in size
Giardia kill: Giardia lamblia killing; Giardia lamblia trophozoite viability; activity change, % at 7.66 µM, hits read low; hit rate 0.15% among 340,000; in the data active means activity change below about -80%; inconclusive means between about -30% and that limit;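 further: parasites exposed to compound for two days anaerobically before the ATP read; on the % scale 0 is the no-effect control and ±100 the full control effect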
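Giardia trophozoites, 100 cells per well, were exposed to compounds for 48 hrs at 37 deg C under anaerobic conditions; viability was then read as ATP content by bioluminescence after 15-30 min at room temperature.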
The depositor's hits bear a star; ? = inconclusive; nt = no result shown; [ ] = remark or other dose. Sampled rows, rich in hits. Any-hit rate of the full collection: about 8.3%. Unless noted, the call rests on the fitted dose curve; in most records, active means well fitted curve in the direction sought with a large enough effect; inconclusive means small, poorly fitted or top-dose-only effect, or another doubt; inactive means no such curve, though single readings can be large; an effect the other way counts as inactive or inconclusive.

SMILES	BCR signal inh	VP16 counter	SW480 rereplic	RORg inh	MCF10A rereplic	Giardia kill
O=C(NN=C1c2ccccc2-c2ccccc21)c1cccc(Br)c1	?	3.16µM*	19.0%	1.78µM*	?	15.4
CN(c1ccccc1)S(=O)(=O)c1ccc(Cl)nc1	10.5%	2.8%	4.7%	4.6%	-1.0%	21.6
CCC(=O)c1ccc(N2CCN(C(=O)c3cccs3)CC2)c(F)c1	?	?	?	?	6.51µM*	-6.5
COc1ccccc1CCNC(=O)C(=O)NCC(c1ccco1)S(=O)(=O)c1ccccc1 (stereo not drawn)	0.0%	nt	nt	nt	nt	nt
O=C(C(=S)N1CCOCC1)c1c[nH]c2ccccc12	-0.6%	2.2%	-15.4%	9.0%	-0.9%	-6.5
COC(=O)c1ccc(Oc2c(F)c(F)nc(N3CCOCC3)c2F)cc1	0.3%	?	23.3%	?	20.1%	6.6
O=C(Nc1ccc(Cl)cc1)OCCN1CCN(Cc2ccccc2)CCC1=O	nt	1.9%	nt	?	nt	nt
Cc1cc2c(c(/C=C/C(=O)c3ccccc3)c1)OC1(C=C2)Oc2ccccc2C(=O)N1C (stereo not drawn)	-9.1%	-10.9%	3.66µM*	-2.3%	5.62µM*	-9.1
COC(=O)c1ccc(N(CC(=O)NC2CCCC2)C(=O)c2ccc(C)s2)cc1	1.4%	5.6%	-10.9%	-24.6%	-4.1%	5.7
CC(=O)N1CCc2cc(S(=O)(=O)NC(C(=O)NC(C)c3ccccc3)C(C)C)ccc21 (stereo not drawn)	1.3%	-7.6%	-9.0%	-0.5%	0.1%	1.6
CC(=O)Cc1nsc(NC(=O)c2ccc(-c3cccc(Cl)c3)o2)n1	-1.6%	-12.0%	?	1.4%	10.3µM*	0.2
COc1cc(C(=O)NCCCNc2nc3cc(C)c(C)cc3cc2C#N)cc(OC)c1OC	-18.8%	-22.1%	15.5%	19.4%	?	-3.4
COc1ccc(/C=N/NC(=O)c2cc(C)oc2C)cc1OCc1ccccc1	?	?	0.1%	10µM*	14.0%	18.3
CC1=NN(c2ccc(Br)cc2)C(=O)/C1=C/c1cccs1	27.4%	-0.8%	?	5.5%	18.4µM*	18.5
N#Cc1ccc(NC(=O)Nc2ccc(Oc3ccc(NC(=O)Nc4ccc(C#N)cc4)cc3)cc2)cc1	?	12.6µM*	7.0%	?	?	12.9
COc1ccccc1C(C)Nc1ccc(S(=O)(=O)N2CCN(C)CC2)cc1[N+](=O)[O-] (stereo not drawn)	-6.2%	nt	-16.0%	nt	0.0%	-12.7
O=C(CN1CCN(Cc2ccccc2Cl)CC1)N/N=C/C=C\c1ccccc1[N+](=O)[O-]	-4.9%	0.159µM*	?	-45.4%	0.5%	1.2
Cc1nnc(NC(=O)CSC2CCCCC2)s1	8.3%	-19.8%	-10.2%	22.4µM*	1.9%	7.1
Oc1ccc(-c2nc3ccccn3c2NCc2ccc3c(c2)OCO3)cc1	?	18.5%	-2.2%	16.4%	-6.0%	7.3
CC1=CC2=C(OC1N(C)C)c1cccc3cccc(c13)C2=O (stereo not drawn)	?	?	-9.6%	8.91µM*	9.9%	-24.0
O=C(Nc1cccc([N+](=O)[O-])c1)Nc1ccc2c(c1)OCCO2	0.4%	-0.8%	8.6%	7.7%	-1.4%	-23.0
Cc1ccccc1C1CC(=O)NC2=C1C(=O)CCC2 (stereo not drawn)	?	-7.8%	1.7%	15.5%	-4.7%	-24.2
Cc1nc(NCCO)c2nc(-c3ccccc3)n(CCN(C)C)c2n1	nt	0.9%	nt	-35.3%	nt	nt
O=c1oc2ccc(Br)cc2cc1S(=O)(=O)c1ccc(F)cc1	-0.3%	9.3%	27.9%	-14.5%	5.17µM*	13.8
O=C(CN1C(=O)c2cccc3cccc1c23)Nc1ccccc1C(=O)NCc1ccco1	nt	nt	27.8%	nt	20.6µM*	-18.9
SMILES	BCR signal inh	VP16 counter	SW480 rereplic	RORg inh	MCF10A rereplic	Giardia kill
COc1ccccc1C1=NN(C2=NN=C(N)Cc3ncnn32)C(O)(C(F)(F)F)C1 (stereo not drawn)	-1.5%	-7.2%	56.3%	?	0.581µM*	-16.2
O=C(N/N=C/C=C\c1ccccc1[N+](=O)[O-])c1cccs1	?	?	-1.8%	14.1µM*	5.5%	26.4
Cc1c(Cl)cccc1N/C(SCC(=O)N1CCCCCC1)=C(/C#N)c1nc2ccccc2s1	?	-22.8%	14.6µM*	8.91µM*	?	-4.9
S=C(NCc1ccco1)N/N=C/c1ccncc1	?	?	-1.4%	15.8µM*	0.5%	-8.0
COc1ccc(OC)c(C2SCCN2S(C)(=O)=O)c1 (stereo not drawn)	11.3%	3.0%	1.2%	11.2µM*	-0.7%	8.8
CCN1CCN(c2nc3c(C)cccn3c(=O)c2/C=C(\C#N)C(=O)NCCOC)CC1	3.4%	1.0%	6.51µM*	3.1%	16.4µM*	7.9
COc1ccc(NC(=O)COc2ccc(N(C)S(=O)(=O)c3ccc(Cl)cc3)cc2)cc1OC	2.8%	nt	1.3%	nt	13.7%	-23.6
COc1ccc(NC(=S)NC(C)C(c2ccccc2)N2CCOCC2)cc1 (stereo not drawn)	3.9%	?	15.5%	4.47µM*	8.2%	-2.6
C/C(N)=C(/C#N)C(=O)CSc1nc2ccccc2c(=O)n1Cc1ccc(C)cc1	-9.0%	3.98µM*	?	2.51µM*	?	-6.8
Cc1nn(Cc2ccc(Cl)cc2)c(C)c1NC(=O)C(c1ccccc1)c1ccccc1	?	-0.9%	3.0%	11.2µM*	?	5.3
Cc1ccccc1Oc1ncnc2oc(-c3ccccc3)cc12	-3.7%	8.7%	-2.2%	-15.0%	?	-13.1
O=C(CNC(=O)c1ccc(-c2ccccc2)cc1)Nc1ccc(S(=O)(=O)Nc2ncccn2)cc1	?	-1.2%	0.4%	15.4%	-3.4%	8.7
Fc1ccc(/C=N/Nc2nnnn2-c2ccccc2)cc1	-0.5%	?	-31.5%	11.2µM*	29.8%	2.1
CN1/C(=C/C2CC(=O)N(c3cccc4ccccc34)C2=O)C(C)(C)c2ccccc21 (stereo not drawn)	?	3.5%	18.4µM*	14.2%	?	8.3
Cc1ccc(-c2cn(-c3ccccc3)c(=S)[nH]2)cc1C	?	?	5.1%	?	8.8%	11.9
Cc1ccc(C(=O)N/C(=C/C=C\c2ccccc2)C(=O)NCc2ccco2)cc1	-0.3%	-0.1%	8.1%	?	-3.5%	3.1
COc1ccc(NC(=O)Nc2ccccc2F)c([N+](=O)[O-])c1	-1.7%	-1.4%	-0.2%	33.4%	-3.1%	-23.2
CCOC(=O)Cc1csc(NC(=S)NC(=O)c2ccc(C)cc2)n1	?	8.91µM*	-16.2%	5.01µM*	-2.0%	?
COC(=O)c1c(C)[nH]c(-c2csc(N)n2)c1C	?	-14.5%	14.6µM*	17.7%	?	-10.4

Screening results deposited in PubChem by National Center for Advancing Translational Sciences (NCATS).
